According to PubChem BioAssay AID652067 (The Scripps Research Institute Molecular Screening Center, 2013):
Among all 370,000 compounds or so, about 5,400 (1.5%) were called active.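 The calls were made as follows: active = activation above the mean of all tested compounds plus 3 SD (cut at about 5.5% in these data); inactive = the rest.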 Shown is part of a subset that was picked to be rich in actives.

Test system: DAF-12 nuclear receptor (Haemonchus contortus)
Test: hcDAF-12 driven luciferase reporter activation – cell-based, luminescence, HEK293, lit1-tk-luc reporter, primary screen (AID 652067);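 also: 100% = response to 3 µM Δ7-dafachronic acid high control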
Conditions: HEK293 hcDAF-12 lit1-tk-luc reporter, at 6.8 µM, active compounds read high

Compound	activation
COP(=O)(Sc1ccccc1)C(Cc1ccccc1)NC(=O)OCc1ccccc1 (stereo not given)	-1.13% (inactive)
COc1ccc2c(c1)NP(=S)(c1ccccc1)N2 (stereo not given)	13.1% (active)
CS(=O)(=O)N1CCC2CCNC2C1 (stereo not given)	-0.6% (inactive)
COc1ccc(-c2nc(CS(=O)CC(=O)N3CCC4(CC3)OCCO4)c(C)o2)cc1 (stereo not given)	-0.05% (inactive)
CCOc1ccc(C2SCC(=O)Nc3c2c(C)nn3C2CCOC(C)(C)C2)cc1 (stereo not given)	-2.48% (inactive)
CN(c1ccccc1)c1ccc([N+](=O)[O-])c2nonc12	-1.36% (inactive)
CCCCCn1c(=O)c(C(=O)NCc2ccccc2)c(O)c2ccccc21	-0.29% (inactive)
COc1ccc(C(=O)CC2C(=O)N(C)C(=O)N(C)C2=O)cc1	0.97% (inactive)
CCCCCn1c(=O)c(C(=O)Nc2c(C)n(C)n(-c3ccccc3)c2=O)c(O)c2ccccc21	-0.09% (inactive)
CNP1(NC)=Nc2nn(-c3ccccc3)c(N)c2C(c2ccccc2)=N1	-1.95% (inactive)
CN(C)CC1CCCCC1OC(=O)c1ccc(Cl)c(Cl)c1 (stereo not given)	0.25% (inactive)
CCC/C(=N\O)c1c[nH]c2ccccc12	6.34% (active)
Cc1ccc(C2CN(C)CC2C(=O)c2ccc(F)cc2)cc1 (stereo not given)	0.06% (inactive)
COc1ccc(C(=O)C2CN(C)CC2C(=O)c2ccc(OC)cc2)cc1 (stereo not given)	8.46% (active)
O=C(CCN1CCCCC1)NCC(=O)Nc1ccc(Br)cc1C(=O)c1ccccc1	-0.6% (inactive)
CN1CCN(/N=C/c2c[nH]c3ccccc23)CC1	1.53% (inactive)
Cc1cc(C)c2c(c1)NP(=S)(c1ccccc1)N2 (stereo not given)	4.47% (inactive)
Cc1ccccc1CCC[C@@H](CC1CCCCC1)CN(C)C(=O)Oc1ccccc1	4.88% (inactive)
CO[C@H]([C@H](C)/C=C/N(C)C=O)[C@@H](C)C(=O)CC[C@H](C)[C@H](O)[C@H](C)[C@H]1OC(=O)/C=C/C(C)=C/[C@H](O)[C@H](OC)C[C@@H]2C=CC[C@@H](C[C@H](OC)[C@@]3(CO3)[C@@H](OC)C[C@@H](OC)[C@@H]1C)O2	0.14% (inactive)
CCCCn1c(=O)c(C(=O)Nc2ccccc2Cl)c(O)c2ccccc21	5.68% (active)
